The entries come from a sample that favours the strongest signals as a whole.
Experiments:
Assay in all cases: glycan array binding signal (z-score within array); higher = stronger binding
Conditions in all cases: glycan notation: IUPAC condensed, linker removed
[1] = target: GlcNAc(b1-2)[GlcNAc(b1-4)]Man(a1-3)[GlcNAc(b1-4)][GlcNAc(b1-2)[GlcNAc(b1-6)]Man(a1-6)]Man(b1-4)GlcNAc(b1-4)[Fuc(a1-6)]GlcNAc
In short: (§1)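 The binding signal is a Z-score computed within each array. Data were drawn from 3228 arrays in the Consortium for Functional Glycomics database, restricted to those with a known protein sequence. Scores were averaged over arrays of the same protein sequence at different concentrations or buffers, and over linkers, and negative values can be taken as non-binding.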

[2] = target: GlcNAc(b1-3)Gal(b1-4)GlcNAc(b1-2)Man(a1-3)[GlcNAc(b1-3)Gal(b1-4)GlcNAc(b1-2)Man(a1-6)]Man(b1-4)GlcNAc(b1-4)GlcNAc
In short: as §1

[3] = target: GlcNAc(b1-3)Man
In short: as §1

[4] = target: GlcNAc(b1-3)[GlcNAc(b1-4)][GlcNAc(b1-6)]GlcNAc
In short: as §1

[5] = target: Man(a1-2)Man(a1-3)Man
In short: as §1

[6] = target: Man(a1-3)[Man(a1-6)]Man(a1-6)[Man(a1-2)Man(a1-3)]Man(b1-4)GlcNAc(b1-4)GlcNAc
In short: as §1

[7] = target: Neu5Ac(a2-3)Gal(b1-3)[Fuc(a1-4)]GlcNAc
In short: as §1

[8] = target: Neu5Ac(a2-3)Gal(b1-4)GlcNAc(b1-2)Man(a1-3)[Neu5Ac(a2-3)Gal(b1-4)GlcNAc(b1-2)Man(a1-6)]Man(b1-4)GlcNAc(b1-4)GlcNAc
In short: as §1

[9] = target: Neu5Ac(a2-3)Gal(b1-4)GlcNAc(b1-2)[Neu5Ac(a2-3)Gal(b1-4)GlcNAc(b1-4)]Man(a1-3)[GlcNAc(b1-4)][Neu5Ac(a2-3)Gal(b1-4)GlcNAc(b1-4)Man(a1-6)]Man(b1-4)GlcNAc(b1-4)GlcNAc
In short: as §1

[10] = target: Neu5Ac(a2-3)Gal(b1-4)GlcNAc(b1-2)[Neu5Ac(a2-3)Gal(b1-4)GlcNAc(b1-6)]Man(a1-6)[Neu5Ac(a2-3)Gal(b1-4)GlcNAc(b1-2)Man(a1-3)]Man(b1-4)GlcNAc(b1-4)GlcNAc
In short: as §1

[11] = target: Neu5Ac(a2-3)Gal(b1-4)GlcNAc(b1-3)Gal(b1-4)GlcNAc(b1-3)GalNAc
In short: as §1

[12] = target: Neu5Ac(a2-3)Gal(b1-4)[Fuc(a1-3)]GlcNAc(b1-3)Gal
In short: as §1

[13] = target: Neu5Ac(a2-3)Gal(b1-4)[Fuc(a1-3)]GlcNAc(b1-6)[Neu5Ac(a2-3)Gal(b1-3)]GalNAc
In short: as §1

[14] = target: Neu5Ac(a2-3)GalNAc
In short: as §1

[15] = target: Neu5Ac(a2-3)[GalNAc(b1-4)]Gal(b1-4)Glc
In short: as §1

[16] = target: Neu5Ac(a2-6)Gal(b1-4)GlcNAc(b1-2)Man(a1-3)Man(b1-4)GlcNAc(b1-4)GlcNAc
In short: as §1

[17] = target: Neu5Ac(a2-6)Gal(b1-4)GlcNAc(b1-2)Man(a1-3)[Neu5Ac(a2-6)Gal(b1-4)GlcNAc(b1-2)Man(a1-6)]Man(b1-4)GlcNAc(b1-4)[Fuc(a1-6)]GlcNAc
In short: as §1

[18] = target: Neu5Ac(a2-6)Gal(b1-4)GlcNAc(b1-2)Man(a1-6)[GlcNAc(b1-2)Man(a1-3)]Man(b1-4)GlcNAc(b1-4)GlcNAc
In short: as §1

[19] = target: Neu5Ac(a2-6)Gal(b1-4)GlcNAc(b1-2)Man(a1-6)[Man(a1-3)]Man(b1-4)GlcNAc(b1-4)GlcNAc
In short: as §1

[20] = target: Neu5Ac(a2-6)Gal(b1-4)GlcNAc(b1-2)[Neu5Ac(a2-6)Gal(b1-4)GlcNAc(b1-4)]Man(a1-3)[GlcNAc(b1-4)][Neu5Ac(a2-6)Gal(b1-4)GlcNAc(b1-2)[Neu5Ac(a2-6)Gal(b1-4)GlcNAc(b1-6)]Man(a1-6)]Man(b1-4)GlcNAc(b1-4)GlcNAc
In short: as §1

[21] = target: Neu5Ac(a2-6)Gal(b1-4)GlcNAc(b1-2)[Neu5Ac(a2-6)Gal(b1-4)GlcNAc(b1-6)]Man(a1-6)[Neu5Ac(a2-6)Gal(b1-4)GlcNAc(b1-2)Man(a1-3)][GlcNAc(b1-4)]Man(b1-4)GlcNAc(b1-4)GlcNAc
In short: as §1

[22] = target: Neu5Ac(a2-6)Gal(b1-4)GlcNAc(b1-3)Gal(b1-4)GlcNAc(b1-3)Gal(b1-4)GlcNAc(b1-2)Man(a1-3)[Neu5Ac(a2-6)Gal(b1-4)GlcNAc(b1-3)Gal(b1-4)GlcNAc(b1-3)Gal(b1-4)GlcNAc(b1-2)Man(a1-6)]GalNAc
In short: as §1

[23] = target: Neu5Gc(a2-6)GalNAc
In short: as §1

B1: Ovorubin (Pomacea canaliculata), J7I2T6 (protein)
chain: MFVATSLLLAIATLVVRASPHNYLIMDIEPPKSVSERDILNLLSPLQVKHSFRVTGSTRLLIVIRLDAQSYEKLDEITVPGKVEVIPAVNMADTMERCGVSWPRVELTDDNVTLFESESTLTDVTKEQLKAMLIGYGEHMSGLLQAHRFEYYQAAGATPHRHFVFVNSVPDEIEVFGREGVDIWGGPGEFVVKPQYVTRI
glycan array binding signal (z-score) [1]: -0.233
glycan array binding signal (z-score) [2]: -0.39
glycan array binding signal (z-score) [3]: -0.105
glycan array binding signal (z-score) [4]: 7.53
glycan array binding signal (z-score) [5]: 0.255
glycan array binding signal (z-score) [6]: -0.9
glycan array binding signal (z-score) [7]: -0.148
glycan array binding signal (z-score) [8]: -0.45
glycan array binding signal (z-score) [9]: -0.397
glycan array binding signal (z-score) [10]: 0.215
glycan array binding signal (z-score) [11]: 0.207
glycan array binding signal (z-score) [12]: -1.06
glycan array binding signal (z-score) [13]: -0.055
glycan array binding signal (z-score) [14]: 0.287
glycan array binding signal (z-score) [15]: -0.336
glycan array binding signal (z-score) [16]: 0.036
glycan array binding signal (z-score) [17]: -0.129
glycan array binding signal (z-score) [18]: -0.738
glycan array binding signal (z-score) [19]: -0.358
glycan array binding signal (z-score) [20]: 3.19
glycan array binding signal (z-score) [21]: -0.646
glycan array binding signal (z-score) [22]: 3.06
glycan array binding signal (z-score) [23]: 0.691
